# FLuc modulator – qHTS profiling assay for firefly luciferase inhibitor/activator using purifed enzyme and Km concentrations of substrates (counterscreen for miR-21 project). 6.9% of 360,000 active. AID 588342, 2011. purified FLuc, Km substrates, luminescence inhibition. Potency, µM (series often up to 57.5 µM), actives largely listed as inhibitors. Luciferin 4-monooxygenase (Photinus pyralis), P08659; note: nearly all actives have a fitted effect of over 55% in size
# Target sequence (P08659 whole entry, looked up): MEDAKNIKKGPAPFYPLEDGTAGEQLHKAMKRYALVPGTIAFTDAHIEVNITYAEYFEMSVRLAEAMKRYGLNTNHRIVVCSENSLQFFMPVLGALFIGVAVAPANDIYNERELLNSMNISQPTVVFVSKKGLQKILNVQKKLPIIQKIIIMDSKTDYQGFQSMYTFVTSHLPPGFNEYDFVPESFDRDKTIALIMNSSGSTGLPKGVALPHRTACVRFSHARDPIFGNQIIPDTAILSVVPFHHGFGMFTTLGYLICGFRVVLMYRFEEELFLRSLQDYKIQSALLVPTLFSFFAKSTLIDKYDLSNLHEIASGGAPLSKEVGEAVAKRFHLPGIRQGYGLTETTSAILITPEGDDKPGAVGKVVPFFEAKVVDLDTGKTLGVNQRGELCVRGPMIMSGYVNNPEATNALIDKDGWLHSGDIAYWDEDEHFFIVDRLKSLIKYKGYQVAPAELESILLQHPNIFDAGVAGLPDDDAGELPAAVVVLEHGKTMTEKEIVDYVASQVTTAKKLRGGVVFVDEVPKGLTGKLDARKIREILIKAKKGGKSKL
#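 Purified P. pyralis luciferase, 10 nM final, with Km-level 10 uM D-luciferin and 10 uM ATP in 50 mM Tris acetate pH 7.5, 10 mM Mg acetate, 0.01% Tween-20, 0.05% BSA; 6-point qHTS titration about 60 µM downward; luminescence read.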
# Rab9 promoter act – qHTS Assay for Rab9 Promoter Activators | AID 485297, 2010 | Potency, µM (top dose mostly 9.22 µM), hits mostly activators | 2.8% of 320,000 active | Huh7 Rab9 promoter-luciferase reporter, luminescence, 24 h; note: nearly all actives have a fitted effect of over 60% in size
#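 Luminescence read-out: Huh7 cells stably expressing Rab9-luciferase, treated 24 h with compound at 37 °C, then lysed with luciferase reagent for 10 min at ambient before reading.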
# NPC1 prom act – qHTS Assay for NPC1 Promoter Activators; Huh7 NPC1 promoter luciferase reporter, 24 h; Potency, µM (highest dose often 9.22 µM), actives largely listed as activators; 2.4% of 320,000 active; note: nearly all actives have a fitted effect of over 60% in size
#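 Quantitative HTS used a cell-based reporter: Huh7 cells stably bearing the NPC1 promoter upstream of luciferase were treated with compounds for 24 h, and promoter activation was read as luminescence.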
# ELG1 genotox – qHTS screen for small molecules that induce genotoxicity in human embryonic kidney (HEK293T) cells expressing luciferase-tagged ELG1; HEK293T ELG1-luciferase reporter, luminescence, 16 h; Potency, µM (series often up to 46 µM), actives largely listed as activators; 1.3% of 330,000 active; AID 504466, 2011; note: nearly all actives have a fitted effect of over 60% in size
#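 Reporter readout depends on ELG1 protein level, which increases with genetic stress. After 16 hr compound exposure at 37 °C, luciferase activity was quantified using ONE-Glo.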
# ELG1 repair inh – qHTS screen for small molecules that inhibit ELG1-dependent DNA repair in human embryonic kidney (HEK293T) cells expressing luciferase-tagged ELG1 | HEK293T ELG1-luciferase reporter, luminescence, 16 h; DNA damage induced by 5-fluorouridine | Potency, µM (doses to about 46.1 µM), usual class: inhibitors | 2.3% of 330,000 active | AID 504467, 2011; note: nearly all actives have a fitted effect of over 55% in size
#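 HEK293T cells expressing luciferase-tagged ELG1 (2,000/well) received 5-Fluorouridine plus compound or DMSO for 16 hr at 37 °C. Luciferase was read by ONE-Glo luminescence after 30 min at room temperature.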
# SMN2 splice enh – qHTS Assay for Enhancers of SMN2 Splice Variant Expression. HEK293 SMN2-luciferase splicing reporter, luminescence, 30-36 h. AID 1458, 2008. 2.8% of 210,000 active. Potency, µM (doses to about 46.1 µM), usual class: activators; note: nearly all actives have a fitted effect of over 55% in size
#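 HEK293 cells carry an SMN2 minigene-luciferase reporter in which exon 7 inclusion puts luciferase in frame. Cells were seeded at 2000 cells/well, attached for 10-12 hours, then exposed to compounds for 30-36 hours at 37C before ONE-Glo luminescence.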
# A number is an active result; 0 = inactive; ? = inconclusive; - = no result given; [ ] = dose if it differs, or a comment. Most compounds without a hit are left out; they make up all but 9.4% or so of the library. Calls come from the whole dose curve; as a rule, active = well fitted curve in the direction sought with a large enough effect; inconclusive = small, poorly fitted or top-dose-only effect, or another doubt; inactive = no such curve, though single readings can be large; an effect the other way counts as inactive or inconclusive.
SMILES,FLuc modulator,Rab9 promoter act,NPC1 prom act,ELG1 genotox,ELG1 repair inh,SMN2 splice enh
Cc1ccc2c(=O)cc(C(=O)Nc3c(C(=O)c4ccccc4)oc4ccccc34)oc2c1C,0,-,-,-,-,0
CCN1CCN(C(=O)c2ccc3c(c2)N(Cc2c(F)cccc2Cl)C(=O)c2ccccc2S3)CC1,0,-,-,-,-,0
Cc1ccc(NC(=O)C(Cc2ccccc2)N2Cc3ccccc3C2=O)cc1Cl (centres undefined),0,-,-,-,-,-
Nc1nonc1C(=Nc1ccccc1)NO,0,0,0,0,0,0
Cc1ccc(-c2cc(C(=O)Nc3ccc(S(=O)(=O)Nc4onc(C)c4C)cc3)[nH]n2)c(O)c1,?,0,0,0,0,-
COc1ccc(NC(=O)CSc2nc3c(oc4ccccc43)c(=O)n2Cc2ccco2)cc1Cl,0,-,-,-,-,0
Cn1c(=O)n(C)c2cc(CNCc3ccccc3Cl)ccc21,0,-,-,-,-,-
Cc1ccc(C(=O)NNC(=S)Nc2cccc3ccccc23)s1,10.7µM,0,0,0,?,-
COc1ccc(CCNC(=O)c2ccc3c(c2)CCN3S(=O)(=O)c2ccc(Cl)cc2)cc1,0,-,-,-,-,0
CCc1ccc(NC(=O)c2cc(C(C)=O)n3ccccc23)cc1,15.1µM,-,-,-,-,-
Cc1ccc(CNc2ncnc3onc(-c4ccc(F)cc4)c23)cc1,0,-,-,-,-,-
Nc1ccc(S(=O)(=O)NCc2nccs2)cc1,-,-,-,-,-,0[9.22 µM]
O=c1c(Cl)c(NCCO)cnn1-c1cccc(Cl)c1,0,0,0,0,?,?
Cc1ccnc(NC(=O)C2CC(=O)N(c3ccc4c(c3)OCCO4)C2)c1 (centres undefined),4.8µM,0,0,0.52µM,?,-
CCOc1ccccc1C(=O)N1CCC(c2nc3ccccc3o2)CC1,0,-,-,-,-,-
CC(=O)c1cccc(-c2csc(N3CCC(C(N)=O)CC3)n2)c1,16.9µM,0.398µM,1.26µM,0,?,-
Cc1cc(N)n2ncc(-c3cccc(Br)c3)c2n1,15µM,2.8µM,?,16µM,?,0
NNC(=O)c1ccc2[nH]c3c(c2c1)CCCC3,?,0,0,0,0,0
Cc1csc(NC(=O)c2cn3ccccc3n2)n1,2.1µM,?,?,0.73µM,?,0.63µM
COc1ccc(C2=NN(S(C)(=O)=O)C(c3cccs3)C2)cc1 (centres undefined),11µM,0.89µM,3.5µM,?,?,-
CCOC(=O)C1CCN(C(=O)c2oc3ccc(S(=O)(=O)N4CC(C)CC(C)C4)cc3c2C)CC1 (centres undefined),0,0,0,?,10.3µM,0
CC(C)[n+]1ccn(C2=C([O-])c3ccccc3C(=O)/C2=N\S(=O)(=O)c2ccccc2)c1,0,0,0,0,23.1µM,-
O=C(Nc1ccc(NC(=O)c2ccco2)nc1)c1ccco1,4.8µM,0.32µM,0.4µM,0,?,2.5µM
CN(C)c1ccc(C(=O)Nc2ccc(CN3CCS(=O)(=O)CC3)cc2)cc1,13.5µM,0,0,0,?,-
Cc1cc(O)c(/C=N/Nc2ccc(F)cc2)c(=O)o1,13.5µM,0,0,0,?,0
SMILES,FLuc modulator,Rab9 promoter act,NPC1 prom act,ELG1 genotox,ELG1 repair inh,SMN2 splice enh
CCOCCc1nn2c(=O)cc(COC(=O)c3ccco3)nc2s1,0,-,-,-,-,-
Cc1ccc2nc(NC(=O)COC(=O)c3ccco3)sc2c1,13.5µM,-,-,-,-,0
COc1cc(NC(=O)COC(=O)c2ccc3ccccc3n2)cc(OC)c1,0,0,0,0,0,-
O=C(NC1CC1)c1cccc(Nc2ccc(-c3ccc4c(c3)OCCO4)nn2)c1,0.6µM,2µM,?,?,?,?
CCC(C)NS(=O)(=O)c1ccc(NC(=O)c2cccs2)cc1 (centres undefined),0,0,0,0,0,-
O=[N+]([O-])c1ccc2nc(/C=C/c3ccc(Cl)cc3)[nH]c2c1,5.4µM,?,?,0,?,0
C[C@@H]1CN([C@H](C)CO)C(=O)c2cccc(NC(=O)Nc3ccc(F)cc3)c2O[C@H]1CN(C)C(=O)Nc1ccc(C(F)(F)F)cc1,-,-,-,0,6.51µM,-
O=C(NCCc1csc2nc(-c3cccc(F)c3)nn12)c1ccc(Br)o1,0,-,-,-,-,-
CC(=NC1CCCCC1)c1ccccc1O,-,-,-,-,-,0[9.22 µM]
